This is part of a sample that, as a whole, favours compounds with a hit. Of some 83,000 tested, about 20% had one in any assay.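 Treatment: one concentration, 48 hours, 96-well format. Scoring: percent growth, with anything below 10 considered active.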 Unmarked numbers belong to inactive results. Activity calls are given as the source filed them.
Legend:
Test in all cases: NCI-60 one-dose screen, 48 h (100 = growth as untreated, 0 = no growth, -100 = all killed)
Details in all cases: 10 µM
[1] = system: SR leukemia
[2] = system: RPMI-8226 leukemia
[3] = system: OVCAR-8 ovarian
[4] = system: OVCAR-5 ovarian
[5] = system: OVCAR-4 ovarian
[6] = system: SK-OV-3 ovarian
[7] = system: IGROV1 ovarian
[8] = system: OVCAR-3 ovarian
[9] = system: HS 578T breast
[10] = system: NCI/ADR-RES ovarian
[11] = system: T-47D breast
[12] = system: BT-549 breast
[13] = system: MDA-MB-435 melanoma
[14] = system: SW-620 colon
[15] = system: MCF7 breast
[16] = system: HCT-116 colon
[17] = system: HCC-2998 colon
[18] = system: KM12 colon

Row | Compound | growth [1] | growth [2] | growth [3] | growth [4] | growth [5] | growth [6] | growth [7] | growth [8] | growth [9] | growth [10] | growth [11] | growth [12] | growth [13] | growth [14] | growth [15] | growth [16] | growth [17] | growth [18]
1 | COc1ccc(-c2n[nH]nc2-c2cc(OC)c3c(c2OC)OCO3)cc1 | 10.8% | 25.1% | 43% | 44.2% | 51.8% | 52.7% | 45.3% | -11.5% (active) | -5.63% (active) | 2.06% (active) | 27.9% | 16.8% | -12.3% (active) | 19.4% | 27.7% | 25.6% | 39.6% | 31.9%
2 | O=C(Nc1ccc(OS(=O)(=O)c2ccccc2)cc1)C1CCCCC1 | 47.2% | 76.4% | 94.6% | 100% | 102% | 95.6% | 106% | 95% | 103% | 88.3% | 85.4% | 84% | 100% | 102% | 97% | 72.1% | 92.4% | 88.5%
3 | COc1cc(-c2nn(-c3cccc(NC(=O)NCCNC(=O)c4ccccc4)c3)cc2-c2ccncc2)ccc1Cl | 5.61% (active) | 5.06% (active) | 8.83% (active) | 33% | 26.6% | 33.6% | 28.1% | 21.1% | 30.9% | 46.1% | -7.51% (active) | -7.03% (active) | 2.69% (active) | 11.8% | 6.01% (active) | 3.85% (active) |  | 12.2%
4 | CC(=O)O[C@@]12CO[C@@H]1C[C@H](O)[C@@]1(C)C(=O)[C@H](O)C3=C(C)[C@@H](OC(=O)[C@H](O)[C@@H](NC(=O)OC(C)(C)C)c4ccccc4)C[C@@](O)([C@@H](OC(=O)c4ccccc4)C12)C3(C)C (stereo not given in full) | 11.1% | 25.4% | 38.4% | 40.1% | 58% | 47.3% | 39.2% | 7.26% (active) | 12.3% | -21.2% (active) | 65.2% | 42.8% | -11.7% (active) | 48.1% | 16.1% | 34.6% |  | 29.6%
5 | CC(C)(C)c1ccc(S(=O)(=O)N[C@H]2CC[C@H]3[C@@H]4CCc5cc(OS(=O)(=O)O)ccc5[C@H]4CC[C@]23C)cc1 | 20.7% | 34.1% | 52.1% | 87.3% | 53.4% | 82.1% | 41.4% | 34.1% | 66.5% | 47.3% | 19.9% | 47.5% | 49.9% | 56.6% | 15.3% | 26.8% | 73.2% | 40.9%
6 | O=C(Cn1cc(CO)nn1)Nc1nc2ccccc2s1 | 100% | 107% | 99.4% | 101% | 108% | 104% | 97.8% | 101% | 109% | 101% | 110% | 106% | 99.7% | 106% | 97.9% | 97.2% |  | 107%
7 | COc1cc(-c2csc(NC(=O)Nc3cc(C(F)(F)F)cc(C(F)(F)F)c3)n2)cc(OC)c1OC | 16.5% | -6.92% (active) | 19.4% | 30.4% | 21.1% | 0.491% (active) | 35.1% | -3.97% (active) | 31.2% | 10.4% | -8.28% (active) | 0.972% (active) | 13% | 26.5% | 2.97% (active) | 0.288% (active) | 22.4% | 18.7%
8 | N#CC1=C(N)Oc2cc(N)ccc2C1c1cccnc1 (stereo not given) | 70.6% | 106% | 106% | 103% | 80.3% | 93.7% | 101% | 96.6% | 82.4% | 96.2% | 94.2% | 88.4% | 71.8% | 90.1% | 89.4% | 88.3% | 82.4% | 89.7%
9 | N=C1S/C(=C/c2ccc(-c3ccc4c(c3)C(=O)NC4=O)o2)C(=O)N1c1ccc(Br)cc1 | 25% | 38.8% | 37.8% | 86.3% | 1.3% (active) | 62.3% | 21.9% | 51.4% | 61.6% | 50.5% | 19.9% | 60.3% | 39.1% | 48.5% | 3.39% (active) | 31.8% |  | 46.4%
10 | CC(C)N(CCOc1ccc(-c2nc3sccn3c2-c2ccnc(S(C)(=O)=O)n2)cc1)C(C)C | 74.4% | 71.2% | 90.6% | 104% | 72% | 90.3% | 96.2% | 72.8% | 76.6% | 89.2% | 105% | 90.8% | 92.6% | 78.2% | 82.5% | 61.5% | 88% | 90.4%
11 | O=C(Nc1ccc2c(O)cc(S(=O)(=O)O)cc2c1)c1ccc([N+](=O)[O-])cc1 | 60.9% | 92.9% | 88.9% | 101% | 103% | 82.7% | 102% | 104% | 103% | 100% | 86% | 94.3% | 106% | 100% | 96.3% | 94.1% |  | 97.2%
12 | O=S(=O)(Oc1ccc(-c2ccc3sccc3c2)cc1)c1ccccc1 | 105% | 107% | 106% | 97.3% | 103% | 107% | 107% | 110% | 108% | 103% | 102% | 101% | 97.5% | 100% | 77.5% | 105% | 93.4% | 110%
13 | CNC(=O)c1cc(Oc2ccc3c(c2)sc2nc(-c4ccc(NC(=O)Nc5ccc(Cl)c(C(F)(F)F)c5)cc4)cn23)ccn1 | 55.5% | 76.1% | 104% | 93.4% | 80.3% | 93.1% | 78% | 86.9% | 71.7% | 89.9% | 19.4% | 75.7% | 91.1% | 103% | 82.6% | 73.2% |  | 83.5%
14 | CCOC(=O)c1cc(C(=O)c2ccc(F)cc2F)n2ccccc12 | 73% | 77.6% | 88% | 99.7% | 97.8% | 88.7% | 82.3% | 103% | 93.2% | 88.5% | 76.3% | 88.5% | 106% | 94.5% | 94.1% | 92.5% | 101% | 96.1%
15 | CCN(CC)CCOC(=O)c1cc(OCc2ccccc2)c(OCc2ccccc2)c(OCc2ccccc2)c1 | 1.2% (active) | 32.9% | 56.3% | 83.3% | 75.5% | 100% | 42.6% | 64.9% | 66.3% | 52.5% | 66.8% | 86.8% | 74.7% | 19.7% | 8.2% (active) | 24% | 53.8% | 40.7%
16 | C[N+]1(CCCCC[N+]2(C)CCCC2)CCCC1 | 97.4% | 61.7% | 78.1% | 72.9% | 97.4% | 68.9% | 105% | 107% | 106% | 75% | 101% | 77.8% | 98.6% | 98.3% | 95.2% | 107% | 119% | 102%
17 | COc1cc2cc(Oc3ccc(NC(=O)Nc4ccc(Cl)c(Cl)c4)cc3)c(C)nc2cc1OC | 18% | 4.2% (active) | 15% | 53% | 31.9% | 28.6% | 18.6% | -10% (active) | 45.1% | 17.1% | 60.9% | 28.1% | 12.3% | 23.4% | 13.8% | 10.5% | 37.6% | 13.9%

Reference: PubChem BioAssay (NCI)
